# DT40 TDP1 no CPT: qHTS for Inhibitors of human tyrosyl-DNA phosphodiesterase 1 (TDP1): qHTS in cells in absence of CPT; Potency, µM (titrated, usually from 46.2 µM), without a hit: at the top dose activity change, negative = growth inhibition, actives largely listed as inhibitors; 420,000 tested, 15% active; AID 686978, 2013; DT40 Tdp1-/- hTDP1 cells, no CPT, ATP luminescence, 48 h; further: nearly all actives have a fitted effect of over 55% in size
#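 Stably hTDP1-transfected Tdp1-null chicken DT40 cells were treated with library compounds minus camptothecin and grown for at least 48 hr at 37 °C, after which cellular ATP was quantified by luminescence.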
# TDP1 cell CPT: DT40-hTDP1 cell growth loss with CPT; Potency, µM (series often up to 46.2 µM), inactives show top-dose activity change, negative = growth inhibition, usual class: inhibitors; 420,000 tested, 12% active; chicken DT40 Tdp1-/-;hTDP1 cells + 20 nM CPT, ATP luminescence, 48 h; AID 686979; further: nearly all actives have a fitted effect of over 55% in size
#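 Chicken DT40 Tdp1-/- cells complemented with human TDP1, 400 cells/well, exposed to compounds plus 20 nM camptothecin for at least 48 h at 37 C; viability read as ATP content by CellTiter-Glo luminescence.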
# RORg inh: ROR gamma (mouse) transcription inhibition; Potency, µM (highest dose often 53.6 µM), for the others: at the highest dose activity change, negative = inhibition, hits mostly inhibitors; P51450; Drosophila S2 Gal4-RORgamma UAS-luciferase reporter, 20 h; 310,000 tested, 5.4% active; further: nearly all actives have a fitted effect of over 60% in size
#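 ROR gamma transcriptional activity was tracked as Gal4-UAS luciferase output in stably transfected Drosophila Schneider cells, with compound added 1 hr before 700 uM copper sulfate induction and a 20 hr ambient-temperature incubation.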
# 12-LOX inh: blocks human arachidonate 12S-lipoxygenase; 580,000 tested, 1.1% active; P18054; purified 12hLO, xylenol orange hydroperoxide absorbance; Potency, µM (titrated, usually from 108 µM), for the others: at the top dose activity change, negative = inhibition, actives largely listed as inhibitors
# Target sequence (P18054 whole entry, looked up): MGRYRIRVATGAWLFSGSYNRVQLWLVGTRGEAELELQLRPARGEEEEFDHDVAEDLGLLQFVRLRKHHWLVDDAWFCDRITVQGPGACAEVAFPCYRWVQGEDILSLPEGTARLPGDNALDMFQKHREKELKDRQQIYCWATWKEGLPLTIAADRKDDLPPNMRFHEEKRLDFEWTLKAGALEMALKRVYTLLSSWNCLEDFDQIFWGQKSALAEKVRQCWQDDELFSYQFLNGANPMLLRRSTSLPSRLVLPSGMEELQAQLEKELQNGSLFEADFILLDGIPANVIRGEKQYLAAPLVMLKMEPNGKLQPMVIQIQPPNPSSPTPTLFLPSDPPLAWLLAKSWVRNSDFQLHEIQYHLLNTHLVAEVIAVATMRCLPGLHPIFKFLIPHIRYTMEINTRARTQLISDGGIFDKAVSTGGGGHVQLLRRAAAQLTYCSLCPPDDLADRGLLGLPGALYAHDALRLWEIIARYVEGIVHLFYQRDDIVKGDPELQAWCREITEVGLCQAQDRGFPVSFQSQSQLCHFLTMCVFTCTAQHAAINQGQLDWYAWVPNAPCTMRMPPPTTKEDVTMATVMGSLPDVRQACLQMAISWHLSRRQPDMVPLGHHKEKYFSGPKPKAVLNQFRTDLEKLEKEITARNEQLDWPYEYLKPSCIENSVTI
#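 Purified human 12hLO at 150 nM in 25 mM Hepes, 0.01% Triton X-100, pH 7.0, preincubated 15 min at room temperature with compound. Reaction started with 40 uM arachidonic acid, 30 min at room temperature. Hydroperoxide measured by Fe-xylenol orange, 573/405 nm absorbance ratio.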
# Gal4-VP16 FLuc: Gal4-VP16 reporter inhibition counter-screen. Drosophila S2 Gal4-VP16 UAS-luciferase, luminescence, 20 h. Potency, µM (top dose mostly 53.6 µM), for inactives: top-dose activity, negative = inhibition, actives largely listed as inhibitors. 310,000 tested, 3.5% active. AID 2546;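 further: Gal4-VP16 expression switched on by copper sulfate through the metallothionein promoter; nearly all actives have a fitted effect of over 50% in size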
# ELG1 repair inh: ELG1-dependent DNA repair inhibition | Potency, µM (doses to about 46.1 µM), without a hit: at the top dose activity change, negative = inhibition, hits mostly inhibitors | HEK293T ELG1-luciferase reporter, luminescence, 16 h; DNA damage induced by 5-fluorouridine | 330,000 tested, 2.3% active | AID 504467; further: nearly all actives have a fitted effect of over 55% in size
#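 HEK293T cells expressing luciferase-tagged ELG1 (2,000/well) received 5-Fluorouridine plus compound or DMSO for 16 hr at 37 °C. Luciferase was read by ONE-Glo luminescence after 30 min at room temperature.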
# * = called active by the depositor; u = inconclusive; x = no result given; [ ] = dose if it differs, or a comment. Most compounds without a hit are left out; they make up all but 15% or so of the library. The call rests on the fitted dose curve; in most records, active means well fitted curve in the direction sought with a large enough effect; inconclusive means small, poorly fitted or top-dose-only effect, or another doubt; inactive means no such curve, though single readings can be large; an effect the other way counts as inactive or inconclusive. On the % scale 0 is the no-effect control and ±100 the full control effect; potency means the concentration at half of the fitted maximal effect.
SMILES,DT40 TDP1 no CPT,TDP1 cell CPT,RORg inh,12-LOX inh,Gal4-VP16 FLuc,ELG1 repair inh
CC(=O)Nc1nc2cc3c(cc2s1)OCCO3,23µM*,u,u,46%,-13%,u
Cc1ccn(CC(=O)N2C[C@@H](COCC3CC3)[C@H](c3ccccn3)C2)n1,x,x,x,24%,x,x
COc1ccc(-c2cc(C(=O)N3CCN(c4ncccn4)CC3)c3ccccc3n2)cc1OC,u,u,x,u,x,6.5µM*
Cc1cc(NCC(=O)Nc2ccc(C)c(S(=O)(=O)N3CCOCC3)c2)ccc1Br,18µM*,u,x,26%,x,x
COc1c(OC(C)=O)ccc(/C=C/c2ccc3cccc(OC)c3n2)c1[N+](=O)[O-],18µM*,26µM*,u,-3%,-17%,u
O=C(NC1CC(c2cc(NCCO)ncn2)C1)c1cc2ccccc2[nH]1 (configuration not stated),x,x,x,19%,x,x
Cn1cccc1CN1CCC2(Cc3ccccc3CNC2=O)C1 (configuration not stated),x,x,x,10%[6.33 µM],x,x
N/C(=N\N=C\c1ccnc2ccccc12)SC1CC(=O)N(c2ccc(Br)cc2)C1=O (configuration not stated),15µM*,u,1%,1%,6%[0.365 µM],0%
O=C(O)Cc1sc(-c2cccnc2)nc1-c1ccc(Br)cc1,-24%,-6%,8%,35µM*,-3%,7%
COc1cccc(/C=C/C2=CC(C)(C)NC(=S)N2)c1,u,-7%,1.3µM*,u,5µM*,-13%
COc1ccc(OC)c(C(=O)c2oc3cc(NC(=O)C(C)C)ccc3c2C)c1,x,x,x,6%,x,x
NC(=O)NCC(=O)N1CCCC(Nc2ccc3c(c2)OCCO3)C1 (configuration not stated),x,x,x,-1%,x,x
C[C@H](CO)N1C[C@H](C)[C@@H](CN(C)C)Oc2c(NC(=O)Cc3ccccc3)cccc2C1=O,-24%,u,x,-12%,x,-4%
O=C(c1ccccc1Cl)N1CCC(O)(c2cccnc2)CC1,26%,6%,36%,-4%,-16%,-14%
O=C(Nc1nc2c(F)cc(F)cc2s1)c1ccc2c(c1)OCCO2,-4%,-7%,x,-29%,x,x
NS(=O)(=O)c1ccc(NC(=O)CN2CCCCC2)cc1,1%,-12%,0%,-19%,4%,18%
Cc1cc(C)c(NC(=S)NC(=O)c2c(Cl)c(C)nn2C)c([N+](=O)[O-])c1,-11%,6%,20µM*,10%,u,15%
Cc1ncc(CN2CCCC2C(=O)Nc2ccc(-c3cccc(F)c3)cc2)n1C (configuration not stated),x,x,x,45%,x,x
CC(C)NC(=O)Nc1ccc2c(c1)C(=O)N([C@H](C)CO)C[C@H](C)[C@@H](CN(C)S(=O)(=O)c1ccccc1)O2,-5%,-9%,x,-4%,x,1%
CCN(C(=O)COC(=O)c1cc2c(s1)CCC(C)C2)c1c(N)n(Cc2ccccc2)c(=O)[nH]c1=O (configuration not stated),u,16µM*,x,224%,x,x
COc1ccc(CCNC(=O)c2cnn(-c3ccc(F)cc3)c2C2CCN(C(=O)OC(C)(C)C)CC2)cc1OC,u,u,x,11%,x,x
Cc1ccc(NC(=O)C2(c3cccs3)CCOCC2)cc1Cl,u,26µM*,x,0%,x,x
CCOc1ccc2c(=O)c(Oc3ccccc3Br)c(C)oc2c1,x,x,x,-1%,x,x
Cc1cccc(Nc2nc(N)nc(N)c2N=O)c1,21µM*,26µM*,x,-21%,x,x
C#CCN1CCC(C(=O)NCCN2CCC(C)CC2)CC1,x,x,x,5%,x,x
SMILES,DT40 TDP1 no CPT,TDP1 cell CPT,RORg inh,12-LOX inh,Gal4-VP16 FLuc,ELG1 repair inh
CCOc1ccc(C=Nc2ccc(/C=C/c3ccnc4ccccc34)cc2)cc1OCC,10µM*,16µM*,x,x,x,x
CCOC(=O)c1cnn(-c2ccc(OC)cc2)c1C1CCN(C(=O)OC(C)(C)C)CC1,26µM*,u,x,14µM*,x,x
CC(=O)c1c(C)[nH]c(C(=O)Nc2nccs2)c1C,13µM*,12µM*,u,-6%,-8%,u
Nc1nc(N)c2c(ccc3nccc32)[nH]1,1µM*,1.8µM*,-15%,7%,-6%,-21%
CSc1ccccc1NC(=O)c1ccc(F)cc1,x,x,x,0%,x,x
NNc1nc(-c2ccccc2)nc2sc3c(c12)CCCC3,21µM*,u,u,-20%,u,u
CCCC(C(=O)NCCC(C)C)N(Cc1ccccc1)C(=O)c1snc(C(N)=O)c1N (configuration not stated),u,18µM*,43%,u,2%,u
COc1ccccc1-c1nnc(SCC(=O)Nc2c(Cl)cccc2Cl)o1,21µM*,18µM*,11%,-3%,-15%,-7%
O=C(CSc1nc2c([nH]c3ccccc32)c(=O)n1-c1ccccc1)Nc1ccc2c(c1)OCO2,23µM*,u,x,-29%,x,x
C[C@@H]1CN([C@H](C)CO)C(=O)c2cc(NC(=O)Cc3ccccc3)ccc2O[C@H]1CN(C)Cc1ccc(Oc2ccccc2)cc1,u,u,x,u,x,-23%
O=C(NCc1ccc(-c2nc3ccccc3s2)cc1)c1ccco1,-5%,-13%,4%,-19%,-16%,u
CC(C)CCNC(=O)NC(=O)COC(=O)Cc1c[nH]c2ccccc12,x,x,x,-30%,x,x
O=C(Nc1ccccc1)NN(C(=O)CCl)c1ccccc1,3.3µM*,3.3µM*,u,-8%,u,23µM*
CC1CCN(C(=O)c2ccc(NC(=O)c3cccs3)cc2)CC1,-14%,-25%,44%,0%,-3%,-3%
O=C(COc1ccc(Cl)cc1Cl)NC(=S)Nc1ccc(CN2CCOCC2)cc1,-7%,3%,16µM*,0%,u,-1%
O=C(COc1cccc(Cl)c1)NNC(=S)Nc1ccccc1,-19%,-17%,0.89µM*,-28%,1µM*,12%
CCN(CC(=O)Nc1cc(Cl)ccc1C)C(=O)CCS(=O)(=O)c1ccc(Cl)cc1,u,18µM*,0%,7%,3%,-15%
CCN(C(=O)Cn1c(=O)n(Cc2ccc3c(c2)OCO3)c(=O)c2ccc(C(=O)NC3CCCCC3)cc21)c1cccc(C)c1,16µM*,15µM*,x,0%,x,x
